# Measured potencies and affinities stand elsewhere. Records with an inconclusive call do not appear. The source made the active and inactive calls.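 Rule for the calls: active = signal loss with fitted half-maximal concentration at or below twice the top valid tested dose in every test run; inconclusive = runs disagree, flat 30 to 70% signal loss, or poor fit; inactive = all runs flat, opposite direction, or potency beyond limit.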
# Assay: general mammalian cell viability loss – inhibitor set, cherry-pick, set 2, cytotoxicity control for miR-122 modulator project, dose response (AID 720697)
row,SMILES,outcome
1,COc1ccc2c(c1)c(CCN)c(C)n2Cc1ccccc1,inactive
2,COc1ccc(C2SCC(=O)Nc3c2c(=O)[nH]n3C2CCCCCC2)cc1 (configuration not stated),inactive

# Source: PubChem BioAssay AID720697 (Broad Institute, 2013)
